From PubChem BioAssay AID651719 (The Scripps Research Institute Molecular Screening Center, 2012)
The campaign covered roughly 360,000 compounds. About 1,600 (0.44%) were called active. The sample holds actives, similar compounds and a random draw of the others, so the mix is not that of the screen. Values without a mark were called inactive.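 How the source made its calls: active means inhibition above the screen-wide average plus 3 SD (cut at about 13% in these data); inactive means the rest.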

Biological target: Galanin receptor type 3 (Homo sapiens) (UniProt O60755)
Experiment: GalR3 antagonists in HEK293 cells, primary screen, cell-based, fluorescence readout (AID 651719);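 further: forskolin and galanin both at EC90 stimulate the cells; cAMP rise reported by CNG channel membrane potential dye signal; 0% = forskolin plus galanin with DMSO and 100% = forskolin alone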
Details: HEK293 GalR3-CNG cAMP membrane potential fluorescence; at 3 µM; stronger effect = higher value; galR3 body fused to GalR1 C-terminus

Sequence of Galanin receptor type 3 (Homo sapiens) (O60755 1-299 limits assumed): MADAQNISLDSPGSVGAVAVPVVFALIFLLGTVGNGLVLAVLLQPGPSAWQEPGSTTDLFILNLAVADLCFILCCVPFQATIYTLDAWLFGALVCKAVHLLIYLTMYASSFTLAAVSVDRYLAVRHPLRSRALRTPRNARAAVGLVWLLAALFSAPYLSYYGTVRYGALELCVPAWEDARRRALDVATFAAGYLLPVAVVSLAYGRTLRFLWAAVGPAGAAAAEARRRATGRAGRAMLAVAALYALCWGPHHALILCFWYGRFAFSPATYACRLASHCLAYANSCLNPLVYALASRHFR

Row | Structure (SMILES) | inhibition
1 | COc1ccc(-c2ccc3c(n2)CCCN3S(=O)(=O)c2ccc(C)cc2)cc1 | -6.68%
2 | CCc1ccc(C2=CC(=O)CC(C)(C)C2=O)cc1 | -5.55%
3 | CC(C)c1c(C(=O)N/N=C/c2ccccc2C(=O)O)nnn1-c1nonc1N | -9.07%
4 | Cc1ccc(S(=O)(=O)N2CCN(C(=O)COC(=O)c3c(C)cc(C)cc3C)CC2)c(C)c1 | 14.7% (active)
5 | CCOC(=O)C1CSCCS(=O)(=O)N1Cc1ccc(Cl)cc1 (stereo not drawn) | -4.45%
6 | Cc1c(N=Nc2ccc(N(C)C)cc2)c(=O)n(-c2ccccc2)n1C | 4.41%
7 | COc1cccc(CC(=O)N2CCN(C(=O)C(=O)c3cccc(C(F)(F)F)c3)CC2)c1 | 1.16%
8 | CC(=O)OC(C)C[N+](C)(C)C (stereo not drawn) | 32.6% (active)
9 | Cc1ccc(F)cc1NC(=O)Cc1nn(C)c(=O)c2ccccc12 | 41.5% (active)
10 | CN[C@H]1C[C@H]2c3[nH]c4c(-c5ccccc5)cccc4c3CCN2C(=O)[C@H]1[C@H](C)O | -8.33%
11 | CCCCNc1cccc2c1S(=O)(=O)N[C@@H](C)CO2 | 0.83%
12 | O=C(Nc1ccc(CSc2ccccc2)cc1)c1ccc(CN2CCOCC2)cc1 | 95.3% (active)
13 | C[C@@H]1CN([C@H](C)CO)C(=O)CCCn2cc(nn2)CO[C@H]1CN(C)C(=O)Nc1ccc(N2CCCCC2)cc1 | -3.62%
14 | COc1ccc(N2CCN(C(=O)c3ccccc3NC(=O)C3=C(C)OCCS3)CC2)cc1 | -6.97%
15 | CCNC(=S)Nc1ccc(OC(F)(F)F)cc1 | 13.5% (active)
16 | C[C@H](CO)N1C[C@H](C)[C@@H](CN(C)C(=O)Nc2ccccc2F)OCc2cn(nn2)CCCC1=O | -5.31%
17 | CC(=O)N1c2ccc(S(=O)(=O)N3CCC(C(=O)N4CCN(c5ccccc5)CC4)CC3)cc2CC1C (stereo not drawn) | 0.42%
18 | COc1ccccc1C(=O)N1O[C@]23C=C[C@]14C[C@@H](O)CC[C@]4(C)C2CC[C@]1(C)[C@@H]([C@H](C)/C=C/[C@H](C)C(C)C)CC[C@H]13 (stereo partly drawn) | -7.73%
19 | COc1cccc(CNC(=O)[C@H]2CCCN2C(=O)[C@H]2CCCN2C(=O)c2ccc(F)cc2)c1 | -5.33%
20 | OC[C@@H]1CN(Cc2cccs2)C[C@H](n2cnc3c(NC4CCCC4)ncnc32)O1 | -8.57%
21 | Cc1nnc(SCC(=O)NNC(=O)c2ccc(Cl)cc2)n1CC1CCCO1 (stereo not drawn) | -3.6%
22 | Fc1cccc2ncnc(OCc3ccccc3)c12 | -3.41%
23 | COc1ccc(NS(=O)(=O)c2ccc(C(=O)Nc3c(C)n(C)n(-c4ccccc4)c3=O)cc2)cc1 | -0.08%
24 | Cc1cccc(N2CCN(C(c3ccccc3)c3nnnn3CC3CCCO3)CC2)c1C (stereo not drawn) | -2.6%
25 | CCCCCCCCN1C(=O)[C@@H](CC(=O)NCc2ccccc2)C[C@@]2(C(=O)OC)C1=C[C@H](C(C)(C)C)O[C@@H]2C | -6.16%
26 | CSc1ccc(-c2c(C#N)c(N)nc3c2c(C)nn3-c2ccccc2)cc1 | -3%

Row | Structure (SMILES) | inhibition
27 | Nc1ncnc2c1ncn2[C@@H]1O[C@H](C(=O)N2CCSC2)[C@@H](O)[C@H]1O | -5.85%
28 | COC(=O)[C@]12C[C@H](CC(=O)N3CCN(C(=O)C4CC4)CC3)C(=O)N(Cc3ccc4c(c3)OCO4)C1=C[C@H](C(C)(C)C)O[C@@H]2C | -5.6%
29 | CCCn1nc(C(=O)NNC(=O)CSCC(=O)Nc2cc(C)on2)c2ccccc2c1=O | 21.7% (active)
30 | Cc1ccc(F)cc1NC(=O)CSCc1c(C)noc1C | -4.98%
31 | CCOC(=O)c1cc2n(c1C)-c1ccccc1C2=O | 15.1% (active)
32 | Nc1nc2c(ncn2[C@@H]2O[C@H](C(=O)N[C@H](Cc3ccccc3)C(=O)NCC3CCCCC3)[C@@H](O)[C@H]2O)c(=O)[nH]1 | -7.48%
33 | C#Cc1ccc(NC(=O)C2(C)CCN2C(=O)Cc2ccc(-c3ccccc3)cc2)cc1 (stereo not drawn) | 44.5% (active)
34 | CC1(C(=O)NS(=O)(=O)c2ccccc2)CCN1C(=O)Cc1ccc(-c2ccccc2)cc1 (stereo not drawn) | 0.25%
35 | CCOc1ccc(C(C)=O)cc1COC(=O)c1cnc(Cl)c(Cl)c1 | 13.8% (active)
36 | Cc1cc(C)c(C#N)c(SCc2ccc3c(c2)OCO3)n1 | -0.74%
37 | CCCc1nc2c([nH]1)C(c1cccnc1)C(C#N)=C(N)O2 (stereo not drawn) | -0.27%
38 | CCCOc1ccc(Cc2c(Cl)nc(SC)nc2NC)cc1 | 63.8% (active)
39 | CC(=O)c1cccc(OCc2cc(C(=O)NC(C)Cc3cccnc3)no2)c1 (stereo not drawn) | 0.17%
40 | COc1cccc(-c2cc(CNC(=O)[C@@H](Cc3ccccc3)NC(=O)[C@H]3O[C@@H](n4cnc(C(N)=O)n4)[C@H](O)[C@@H]3O)no2)c1 | -7.28%
41 | CC1(C)OC(=O)C2=C(CC(CCc3ccccc3)OC2c2ccc(Cl)cc2)O1 (stereo not drawn) | -5.79%
42 | COC(=O)[C@]12C[C@H](CC(=O)NCc3ccc(C)o3)C(=O)N(CCC3=CCCCC3)C1=C[C@H](C(C)(C)C)O[C@@H]2C | -7.34%
43 | CN(CC(=O)Nc1ccc(OC(F)(F)F)cc1)C(=O)C1CCC1 | -3.79%
44 | CCN1C(=O)N[C@@H]2C[C@H](C(=O)N3CCCC3)[C@H](C)[C@H](c3ccccc3)C[C@@H]21 | -5.5%
45 | O=C(NN=Cc1ccco1)C(=O)Nc1ccc(Cl)c([N+](=O)[O-])c1 | -5.99%
46 | C[C@H]1[C@H](c2ccccc2)Oc2cc(Br)ccc2S(=O)(=O)N1Cc1cccc(F)c1 | -2.05%
47 | CC(=O)c1c(C)[nH]c(C(=O)COC(=O)c2cccc(S(=O)(=O)N(C)c3ccccc3)c2)c1C | 78.8% (active)
48 | COC(=O)c1ccc(COC(=O)c2cnc(Cl)c(Cl)c2)cc1 | -9.03%
49 | COC(=O)c1nc(NC(=O)c2ccc(C(C)(C)C)cc2)n[nH]1 | -1.62%
50 | COc1cc2c(cc1OC)CN(C(=O)c1cc(S(=O)(=O)N3CCCCC3)ccc1Cl)CC2 | -3.04%
51 | Brc1ccc(COCCc2cn(Cc3ccccc3)c3ccccc23)cc1 | 3.44%
52 | O=C(C(=O)N1CCC(CNC(=O)c2cccnc2Cl)CC1)c1cccs1 | -2.12%

Row | Structure (SMILES) | inhibition
53 | CC(=O)c1c(C)[nH]c(C(=O)COC(=O)c2cccs2)c1C | -4.13%
54 | COc1ccc(NC(=O)c2ccco2)cc1NC(=O)c1ccc(C#N)cc1F | -2.95%
55 | CCOC(=O)CNC(=O)N(C)[C@H]1C[C@H]2c3[nH]c4c(-c5ccc6c(c5)OCO6)cccc4c3CCN2C(=O)[C@H]1[C@H](C)O | -5.71%
56 | CCCC(=O)N1CCC1(C)C(=O)Nc1ccc(-n2cncn2)cc1 (stereo not drawn) | -6.01%
57 | O=C(NCc1ccccc1)[C@@H]1CCCN1C(=O)[C@@H](NS(=O)(=O)c1ccc(F)cc1F)C1CCCCC1 | -7.14%
58 | COc1ccc(OC)c(NC(=O)CSc2nc(-c3ccccc3)cc(=O)[nH]2)c1 | -1.18%
59 | COC(=O)C1=C(C)N(Cc2cccc(C(F)(F)F)c2)C(=NCc2cccc(C(F)(F)F)c2)NC1c1ccccc1C(F)(F)F (stereo not drawn) | -1.24%
60 | Brc1ccc(OCCn2ccnc2)cc1 | 0.74%
61 | Nc1ncnc2c1ncn2[C@@H]1O[C@H](C(=O)NCC(F)(F)F)[C@@H](O)[C@H]1O | -9.69%
62 | Cn1cnc([N+](=O)[O-])c1Sc1n[nH]c(N)n1 | -10.2%
63 | COc1cc(NC(=O)CSc2ccc(-c3cccnc3)nn2)cc(OC)c1 | -2.54%
64 | Cc1noc(C)c1NC(=O)Nc1ccc2c(c1)C(=O)N([C@H](C)CO)C[C@H](C)[C@H](CN(C)Cc1ccncc1)OCCCC[C@@H](C)O2 | -3.2%
65 | COC(=O)[C@]12C[C@H](CC(=O)NCc3ccccc3)C(=O)N(CCC3=CCCCC3)C1=C[C@H](C(C)(C)C)O[C@@H]2C | -4.94%
66 | COC(=O)N1Cc2ccnnc2CC1c1ccccc1Br (stereo not drawn) | 1.18%
67 | COc1ccc(-c2[nH]nc3c2C(c2ccncc2)C(C#N)=C(N)O3)cc1 (stereo not drawn) | 16.3% (active)
68 | C#CCN([C@@H](C)C(=O)OCC)S(=O)(=O)c1ccc(Br)cc1F | -6.91%
69 | C=CC1=CCN(S(=O)(=O)C(C)(C)C)[C@@H]1CCO | -6.58%
70 | Cc1ccc2nc(-c3ccc(CN4CCC(n5cc(-c6ccccc6)[nH]c5=O)CC4)cc3)c(-c3ccccc3)nc2c1 | -5.31%
71 | CC(=O)c1ccc(NC(=O)C(C)N(C)CC(=O)Nc2ccccc2Cl)cc1 (stereo not drawn) | -3.44%
72 | CC(=O)N1CCCc2cc(S(=O)(=O)N3CCCC(C(=O)N4CCN(c5cccc(Cl)c5)CC4)C3)ccc21 (stereo not drawn) | 77.3% (active)
73 | COc1cc2c(cc1OC)C(c1cccc([N+](=O)[O-])c1)=NCC2 | 13.9% (active)
74 | O=C(/C=C/c1c(Cl)cccc1Cl)NCc1ccccc1 | -6.6%
75 | CC(C)[C@@H](C(=O)OCC(=O)c1ccc2c(c1)NC(=O)CO2)N1C(=O)c2ccccc2C1=O | 42.5% (active)
76 | COc1ccc(C(=O)NC2CC(C)(C)Cc3c2cnn3-c2ccccc2C)o1 (stereo not drawn) | -3.9%
77 | CSc1ccc(Oc2cccc3c2S(=O)(=O)N([C@H](C)c2ccccc2)C[C@@H](COCc2ccccc2)O3)cc1C | -3.93%
78 | O=C(NC(Nc1nc2ccc([N+](=O)[O-])cc2s1)(C(F)(F)F)C(F)(F)F)c1ccccc1 | 20% (active)
